Our source for the inhibition values is PubChem BioAssay AID488862 (Broad Institute, 2010).

Among all 340,000 compounds or so, about 1,200 (0.35%) were called active. No stated cut-off is given here; in the data, active means inhibition above about 52%; inactive means the rest. Only a selection was taken, and actives are over-represented in it overall.

This test is described as follows: inhibition of PrP 5' UTR reporter expression (AID 488862). Further: 0 = median of the neutral control wells. The settings on record: cell-based PrP 5' UTR mRNA reporter, plate reader; active compounds read high; concentration not given here.
By inhibition is commonly meant the drop in the measured response relative to a control, in per cent. As to `COc1ccc(C(=O)Nc2ccccc2C(=O)N/N=C/c2ccc(O)c(OC)c2)cc1`, the inhibition was 80.5% (active). For `CN(c1ccc2nc3ccccc3c(=O)n2n1)C1CCCCC1`, the inhibition is 78.1% (active). The figure for `CS(=O)(=O)N1CCN(C(=O)c2cc3ccccc3oc2=O)CC1` is -9.85% (inactive); for `Cc1ccc(Cc2cnc(N)s2)o1` it is -14.5% (inactive); for `COc1ccc(C(=O)Nc2cc(C)c(NC(=O)c3ccccc3OC)cn2)cc1` it is -9.89% (inactive). Consider `CCOc1ccc(NC(=O)CCS(=O)(=O)c2cccc3nsnc23)cc1`, for which the inhibition was -15.9% (inactive). For `Cc1ccc(C)c(NC(=O)COC(=O)c2nn(C)c(=O)c3ccccc23)c1` the value was -7.85% (inactive); for `O=C(c1cc2sccc2n1Cc1ccc(F)cc1)N1CCc2ccccc21`, -33% (inactive); for `O=C(C1=C[C@H](c2coc3ccccc3c2=O)C[C@H](OCc2ccc(CO)cc2)O1)N1CCN(Cc2ccccc2)CC1`, 81.9% (active). For `COc1ccc(NS(=O)(=O)c2ccc(N3CCOCC3)c(NC(=O)/C=C/C(=O)O)c2)cc1` the value was -1.46% (inactive); for `CCCCN(C(=O)CCNC(=O)NC12CC3CC(CC(C3)C1)C2)c1c(N)n(CCCC)c(=O)[nH]c1=O`, 9.19% (inactive). Consider `Cc1cc(Nc2ccccc2)n(C(=O)c2ccc(N)cc2)n1`, for which the inhibition is 67.9% (active). For `CC(=O)Nc1ccc(C(=O)Nc2cc(S(=O)(=O)N3CCOCC3)ccc2N2CCOCC2)cc1` the value was 2.41% (inactive); for `CCCCSCCCNC(=O)C1CCC(CNS(=O)(=O)c2ccc(NC(C)=O)cc2)CC1` (stereo not drawn), -21.5% (inactive). For `CCOc1ccc2sc(NS(=O)(=O)c3ccc(N)cc3)nc2c1` the value was -14.4% (inactive); for `CCOC(=O)N1CCN(C(=O)COCc2cc(-c3ccc4c(c3)OCO4)on2)CC1`, -11.7% (inactive); for `O=C(C(=O)N1CCc2ccccc2C1)c1c[nH]c2ccccc12`, -13.2% (inactive). The figure for `NC(=O)c1oc2ccccc2c1NC(=O)CS(=O)(=O)c1ccccc1` is 10.2% (inactive). Turning to `C[C@]12CCC3C(CC[C@H]4[C@H](O)[C@H](O)CC[C@]34C)C1CCC2=O` (stereo partly drawn), the inhibition was -23.5% (inactive). For `c1ccc(-n2ncc(-c3nn[nH]n3)n2)cc1` the value was -12.7% (inactive); for `O=C(NCc1ccccc1CN1CCCC1)c1cccc(S(=O)(=O)Nc2ccc(F)cc2)c1`, -16.1% (inactive). For `CCCc1ccc(OCC(O)CN2CCN(C(=O)OCC)CC2)cc1` (stereo not drawn), the inhibition is -12.3% (inactive). For the compound `c1c2c(cc3sc(N4CCCCC4)nc13)OCCO2`, the inhibition was 76.1% (active).
